# Measured values: ChEMBL document CHEMBL3988442, “University of Dundee, Small-Polar-MMV Screening Library” (2021)
# Out of some 69,000 compounds screened, about 950 (1.4%) showed an effect of 50% or more. Shown is part of a subset that was picked to be rich in strong results.
# System: Mycobacterium tuberculosis
# Test: Cornell M. t heat shock assay; further: in the data most compounds retested in dose-response had high values
# Type: functional, organism-based
# Design: dose or concentration left out as unconfirmed
row,SMILES,Percent Effect
1,Cc1nc(C2CCCN2Cc2cc(Cl)c3c(c2)OCCO3)no1 (centres undefined),57.05%
2,O=C(CN1CCc2ccccc21)Nc1ccc(OC(F)F)cc1,99.06%
3,Cc1cc(CN2CC[C@H]3C[C@H](C(=O)N4CCC(C)CC4)O[C@H]3C2)no1.O=C(O)C(F)(F)F,-0.569%
4,CN(C)C(=O)[C@@H]1C[C@@H]2CCN(Cc3nccs3)C[C@@H]2O1.O=C(O)C(F)(F)F,-1.901%
5,Cc1cnn(CC2CCCN2Cc2nc(N)c3ccccc3n2)c1 (centres undefined),64.38%
6,COc1ccccc1C1CCN(c2ccc3cc[nH]c3n2)CC1,-1.592%
7,CNc1ncc2c(n1)CN(CCc1ccc(F)cc1)C2=O,-20.93%
8,COc1ccccc1C(NCc1ccc(SC)cc1)c1nccn1C (centres undefined),111.2%
9,CCc1cc(N(C)Cc2[nH]nc3c2CCC3)nc(N2CCOCC2)n1,-16.74%
10,CN1CCc2cc(C(=O)N(C)C)c(NCC3CC3)nc2CC1.O=C(O)C(F)(F)F.O=C(O)C(F)(F)F,-30.07%
11,COc1nccnc1-c1cc(NC2CCCC2)nc2[nH]ccc12,103.35%
12,CC1CCN(c2cncc(CCC3CCCN3)n2)CC1.Cl (centres undefined),-9.936%
13,Cc1nc(CN(C)C2CCN(CCCc3ccccc3)C2)no1 (centres undefined),-13.87%
14,c1ccc(N2CCCC2)c(NCc2ccncc2)c1,-19.28%
15,O=C(O)C(F)(F)F.O=C(O)C(F)(F)F.O=C(c1c[nH]cn1)N1CCC(F)(F)C2(CCN(c3ccccn3)C2)C1 (centres undefined),6.804%
16,Cc1ccc(N2N=C(C(=O)NCC3CC3)S(=O)(=O)c3cccnc32)cc1,9.457%
17,CCOc1ccccc1C(N)CC(C)C (centres undefined),6.467%
18,O=C(O)c1ccc2c(CN3CCOCC3)c[nH]c2c1,-11.23%
19,Cn1ccc(-c2cc(C(=O)N3CCCCC3)c3ccccn23)n1,2.688%
20,Cc1cnc(CN(C)C2CCN(CC(=O)Nc3nccs3)C2)o1 (centres undefined),66.08%
21,Cc1cc(C)n(-c2ccc(NCCNS(=O)(=O)c3ccccc3)nn2)n1,7.275%
22,CN1CCOCC2(CCCN(C(=O)c3ccccc3F)C2)C1.O=C(O)C(F)(F)F (centres undefined),-25.25%
23,CN(C)C(=O)N1CCC2(CC1)CN(Cc1ccccn1)C(=O)CO2.O=C(O)C(F)(F)F,-0.5573%
24,Cn1ccc(-c2cc(C(=O)N3CCC(C(N)=O)CC3)c3ccccn23)n1,6.568%
25,O=C(c1csc2nc(-c3ccc(Cl)cc3)cn12)N1CCCC(CO)C1 (centres undefined),17.74%

row,SMILES,Percent Effect
1,O=C(O)C(F)(F)F.O=C(O)C(F)(F)F.O=C(O)C(F)(F)F.c1cc(CN2CCN3C[C@H](Oc4cncnc4)C[C@H]3C2)ccn1,11.96%
2,CS(=O)(=O)N1CCN(c2ccc3ccc(C(=O)NC4CC4)cn23)CC1,20.39%
3,CC(=O)N1N=C(c2ccccc2)OC1C(=O)NCCOc1ccccc1 (centres undefined),46.95%
4,Cl.NC1CCc2nc(-c3cccnc3)nc(Nc3ccc(F)cc3)c2C1 (centres undefined),99.91%
5,CC(C)Nc1nc(N2CCCC2)nc2c1CN(S(C)(=O)=O)CC2,11%
6,NCCc1c(-c2ccccc2)[nH][nH]c1=O.O=C(O)C(=O)O,-25.01%
7,COc1ccccc1CN(CCCn1ccnc1)CC1CCOC1.O=C(O)CC(O)(CC(=O)O)C(=O)O (centres undefined),0.5182%
8,O=S(=O)(CCN1CCOC(Cn2cccn2)C1)c1ccccc1 (centres undefined),6.109%
9,CC(C)(C)OC(=O)N1CC(=O)N(Cc2ccco2)CC(O)C1 (centres undefined),11.64%
10,CCCC(O)CN1CC(C)(C)CN(C(=O)CCc2ccccc2)CC1=O (centres undefined),10.24%
11,CCn1nc(C)c2nc(C)nc(NCCCn3cccn3)c21,-3.879%
12,Cc1cnccc1-c1cnn(CCNC(=O)c2cccnc2)c1C1CC1.Cl,-20.8%
13,CN(C)[C@@H]1CN(Cc2cnn(C)c2)[C@@H]2COC[C@H]12.O=C(O)C(F)(F)F.O=C(O)C(F)(F)F.O=C(O)C(F)(F)F,-14.51%
14,Cc1cnn(CCNCc2csc(-c3ccc(C(N)=O)cc3)n2)c1,-3.906%
15,CCn1nc(C)c2nc(C)nc(NCCc3ccccc3)c21,83.2%
16,O=C(CC1CN(Cc2ccccc2)CCO1)NC1CCCC1 (centres undefined),-14.55%
17,Cc1ccc(CN(Cc2cccnc2)C2CC(C)(C)NC(C)(C)C2)s1.O=C(O)CC(O)(CC(=O)O)C(=O)O,-4.253%
18,O=C(C1CCC1)N1C[C@@H]2CCN(c3cccnc3)C[C@@H]2C1.O=C(O)C(F)(F)F,-23.64%
19,CS(=O)(=O)CCC(=O)Nc1nccn1Cc1ccccc1Cl,51.39%
20,COCCNC(=O)c1cc(-c2cc[nH]n2)n2ccccc12.O=C(O)C(F)(F)F,-6.749%
21,CS(=O)(=O)NC[C@@H]1OC[C@H]2CN(Cc3ccsc3)CC[C@H]21.O=C(O)C(F)(F)F,-25.96%
22,CN1Cc2cc(F)ccc2N(CC(C)(C)O)CCC1=O,56.09%
23,Cc1ccc(-c2nc(CN3CC(n4nc(C)cc4C)C3)no2)cc1,24.47%
24,COc1ccc2c(c1)CN(Cc1nc3c(cnn3C)c(=O)[nH]1)CC2,-0.696%
25,COc1ccc(CN2C[C@@H]3OCCN(CCN4CCCC4)[C@@H]3C2)cc1.O=C(O)C(F)(F)F.O=C(O)C(F)(F)F.O=C(O)C(F)(F)F,-18.96%

row,SMILES,Percent Effect
1,CN(C)C(=O)CO[C@H]1CN(Cc2ccsc2)[C@@H]2COC[C@H]12.O=C(O)C(F)(F)F,37.89%
2,CCn1ccnc1CNc1nccc(-c2c(C)nn(C)c2C)n1,4.641%
3,COCc1ccccc1CNc1nnc(C)c(C)c1C#N,28.24%
4,COCCNC(=O)Cn1c(-c2cccc(Cl)c2)nc(C)c(CCO)c1=O,68.55%
5,O=C(O)C(F)(F)F.O=C(O)C(F)(F)F.c1cc(CN2CCc3ncc(CN4CCCCC4)n3CC2)cs1,-20.06%
6,Cc1nc(C)c2c(n1)CCN(Cc1ccco1)CC2,1.706%
7,CC(C)c1cc2c(s1)NC(c1ccccn1)NC2=O (centres undefined),100.6%
8,O=C(O)C(F)(F)F.O=C1CC[C@H]2[C@H](CCN2c2ncc(F)cn2)N1c1ccccc1,11.33%
9,CCCc1cc(C(=O)NCCC2=CCCCC2)[nH]n1,8.132%
10,Cl.FC(F)(F)c1nc(C2CCNCC2)no1,-8.269%
11,COc1ccc(CNC(Cc2cccs2)c2nc(C)c(C)s2)cc1OC.Cl (centres undefined),-4.28%
12,O=C(Nc1cccc2c1CCCC2)C1CCCN1c1nccs1 (centres undefined),50.83%
13,Cc1cc(NC(=O)C(C)C)n(-c2nc(C)c(C)c(=O)[nH]2)n1,104.4%
14,O=C1CCCN1Cc1nnc2n1CCCN(C(=O)c1ccc[nH]1)C2,27.49%
15,CC(=O)N1CCCC1c1nnn2cc(NCc3cccnc3)ccc12.O=C(O)C(F)(F)F.O=C(O)C(F)(F)F (centres undefined),27.19%
16,CCCn1cc(-c2cc(-c3cc(CC)n[nH]3)c(C#N)c(N)n2)c(C)n1,41.25%
17,CCCc1cc(=O)[nH]c(-c2cccc(CN3CCCCCC3)c2)n1,-11.64%
18,Cn1cc(CN2C[C@@H]3COC[C@]3(CNC(=O)c3ccccc3)C2)cn1.O=C(O)C(F)(F)F,-17.03%
19,Cc1cccc2nc(CN3CCCC3Cn3cncn3)cn12 (centres undefined),-15.33%
20,Cl.O=C(N1CCCC1)C1(Cc2ccc(-c3cccs3)cc2)CCNC1 (centres undefined),-20.63%
21,Cc1nc(-c2ccccc2)cc2nn(CC(N)=O)c(=O)n12,80.99%
22,O=c1[nH]c(CCN2CCCC2Cn2cncn2)nc2ccccc12 (centres undefined),48.51%
23,Cc1cc(CN(C)CCC(O)c2ccccc2)nn1C (centres undefined),0.01185%
24,CN(C)CCO[C@@H]1CC[C@H]2[C@H]1OCCN2C(=O)COc1ccccc1.O=C(O)C(F)(F)F,10.1%
25,Cc1[nH]ccc1C(=O)N1CCCC(c2nccn2Cc2cscn2)C1 (centres undefined),-1.058%

row,SMILES,Percent Effect
1,Cl.Cl.c1cncc(OC[C@@H]2CCC[C@@]23CNCCO3)c1,-0.8406%
2,CN(C)C(C(=O)N1CCC(N2CCSCC2)CC1)c1ccccc1F (centres undefined),64.18%
3,Cc1ccoc1C(=O)N1CC[C@@H]2CN(C3CCOCC3)CCO[C@@H]2C1.O=C(O)C(F)(F)F,6.269%
4,COCCN(C/C=C/c1ccccc1)Cc1ncc[nH]1,14.48%
5,CC(=O)N1N=C(c2ccco2)OC1C(=O)N(C)CCc1ccccc1 (centres undefined),-2.033%
6,Cc1nc(CN2C(=O)CCC23CCN(Cc2ccco2)CC3)cs1,5.099%
7,COc1ccc(CN2CC[C@H]3[C@H]2CCN3C(=O)c2cnn(C)c2)cc1.O=C(O)C(F)(F)F,1.435%
8,COc1cccc(CN2CCC3(CC2)CCN(C(=O)[C@@H]2CCCO2)C3)c1.O=C(O)C(F)(F)F,-4.383%
9,COC(=O)C(NC(=O)c1ccc(N(C)C)nc1)c1ccccc1 (centres undefined),22%
10,CCS(=O)(=O)Nc1cnn(Cc2cccc(Cl)c2)c1,69.75%
11,O=C(O)CCC(=O)Nc1nn(Cc2ccccc2Cl)cc1Cl,2.15%
12,O=C(N1CCOCC1)N1C(CN2CCOCC2)[C@]2(O)CC[C@H]1CC2 (some centres undefined),2.205%
13,CCCN(CCn1c(=O)oc2ccccc21)CC1CC1,105%
14,Cc1cccc(CN2CCC3(CC2)CN(c2cccnc2)C(=O)CO3)n1.O=C(O)C(F)(F)F.O=C(O)C(F)(F)F,-14.12%
15,CCN(CC)CCn1c(NC(=O)c2scnc2C)nc2ccccc21,46.93%
16,CCn1nc(C)c(CNC(=O)c2nnc3ccc(OC)cc3n2)c1C,-6.041%
17,O=C(O)C(F)(F)F.O=C(O)C(F)(F)F.O=C(O)c1c(-c2cccnc2)ncc2c1CCN(Cc1cccnc1)C2,-14.58%
18,CC(C)N(C)CC(=O)NC1CCc2nccn2C1 (centres undefined),-3.465%
19,CS(=O)(=O)N1CCCC1c1cccc(Nc2nccs2)n1 (centres undefined),92.85%
20,CC(C)c1nc(CN2CCCCC2)cs1,0.8394%
21,CSc1ccc(-c2cc(CN)nc3ccnn23)cc1.Cl,4.059%
22,Cc1csc(CN2CCn3c(COc4cccnc4)cnc3C2C)n1.O=C(O)C(F)(F)F.O=C(O)C(F)(F)F (centres undefined),18.26%
23,CCc1cc(N(C)Cc2ccnc(C)c2)n2nc(C)c(C)c2n1,28.31%
24,Cc1ccc(CNc2ccccc2-n2ccc(C)n2)nc1,73.74%
